BRCA1 expr up = BRCA1 expression activation; 1.1% of 380,000 active; AID 624202; MCF7-BRCA1-FFLuc reporter, luminescence, 48 h; response scale: scaled: vehicle 0%, 10 µM genistein 100%; Potency, µM (series often up to 46.1 µM), without a hit: top-dose activation, most hits filed as activators; note: potency is the fitted concentration of half-maximal effect; nearly all actives have a fitted effect of over 80% in size
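Luminescence from a BRCA1-driven firefly luciferase in MCF7 cells was read after 48 h compound exposure at 37 C. Data normalized against DMSO and a 10microM genistein activation control, then curve-fitted across the titration.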
PTHR1 ag = PTHR1 (human) receptor agonism; Potency, µM (top dose mostly 115 µM), without a hit: at the highest dose activation, usual class: activators; Q03431; HEK293 GP2 PTHR1 cells, GloSensor cAMP luminescence, 1 h; AID 743266; 0.075% of 410,000 active; note: potency is the fitted concentration of half-maximal effect; nearly all actives have a fitted effect of over 55% in size
Target sequence (Q03431 whole entry, looked up): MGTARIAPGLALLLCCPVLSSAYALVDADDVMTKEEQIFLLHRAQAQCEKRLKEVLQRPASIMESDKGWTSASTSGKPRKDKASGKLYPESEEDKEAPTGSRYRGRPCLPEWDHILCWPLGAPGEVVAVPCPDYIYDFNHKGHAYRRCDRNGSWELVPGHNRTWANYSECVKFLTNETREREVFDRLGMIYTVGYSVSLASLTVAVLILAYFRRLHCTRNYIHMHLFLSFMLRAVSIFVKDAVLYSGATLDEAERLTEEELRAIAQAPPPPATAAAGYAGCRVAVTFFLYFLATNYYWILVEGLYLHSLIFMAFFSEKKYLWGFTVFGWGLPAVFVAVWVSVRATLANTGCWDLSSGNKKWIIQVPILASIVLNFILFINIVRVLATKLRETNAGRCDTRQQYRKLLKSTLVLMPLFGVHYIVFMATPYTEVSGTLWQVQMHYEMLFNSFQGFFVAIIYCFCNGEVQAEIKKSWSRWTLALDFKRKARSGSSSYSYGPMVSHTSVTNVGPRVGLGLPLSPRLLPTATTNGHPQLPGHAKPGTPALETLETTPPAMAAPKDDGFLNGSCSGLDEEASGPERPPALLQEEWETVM
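HEK-293-derived GP2 cells expressing PTHR1 and a GloSensor cAMP reporter, 3,000/well, plated overnight, given luciferin plus IBMX (each 0.5 mM as added) for 1 h at 37 °C, then compound for 1 h at 37 °C. Luminescence was read after 15 min at room temperature.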
IL-2 act = activates IL-2 in a cell-based reporter assay; IL-2 activation reporter assay, cell-based qHTS; stimulated with anti-CD3/CD4/CD28 beads; in transgenic mouse T cells; activation, % (series mostly up to about 46 µM); 0.065% of 360,000 active; in the data active = activation above about 50%; inconclusive = mostly about 30% to 49%; note: 0% is about no effect
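EGFP and DsRed fluorescence is measured by plate cytometry in unstimulated transgenic mouse T cells exposed to compound for 60 minutes, then stimulated 18 hours at 37 degrees C with anti-CD3/anti-CD4 beads plus anti-CD28.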
BCR signal inh = blocks chronic active B-cell receptor signaling | ABC-DLBCL IkBa-CBG/CBR reporter, luminescence ratio, 4 h | Potency, µM (highest dose often 46.1 µM), for inactives: at the top dose activity change, negative = inhibition, actives largely listed as inhibitors | 0.05% of 340,000 active; active = well fitted inhibition curve with a large enough effect in the signal ratio, with a control signal flat, not every such curve was filed as active; inconclusive = small, poorly fitted or top-dose-only effect, or effect the other way, or a change in a side signal; the % refers to the signal ratio;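 note: potency is the fitted concentration of half-maximal effect; plate controls were basal doxycycline-induced cells for no effect and cells given 10 µM MG132 for full effect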
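Cell line TMD8 (human ABC DLBCL), stably expressing tet-inducible CBG68-IkBa fusion and CBR; IMDM/0.5% FBS; cpd up to 46 uM; dox induction, 4 h, 37C/5% CO2; dual luminescence; green/red ratio; MG132 control.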
TCR act = T cell receptor activation; primary human leukocytes, anti-CD3, IL-2 HTRF, 48 h; Potency, µM (series often up to 9.22 µM), for inactives: at the top dose activation of IL-2 secretion, actives largely listed as activators; 330,000 tested, under 10 active; note: % of control where 0% means no effect
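Primary human leukocytes receive a-CD3 beads and test compound and are incubated 48 hr. Secreted IL-2 is then assayed by HTRF, measuring 665nm acceptor emission after 320nm excitation of the europium donor.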
Mito fusion act = inhibitors of mitochondrial division or activators of mitochondrial fusion | S. cerevisiae fusion-defective mutant growth rescue, CellTiterGlo 48 h | AID 485298 | 0.23% of 320,000 active | Potency, µM (series often up to 46.1 µM), without a hit: top-dose growth rescue (activation), hits mostly activators; note: potency is the fitted concentration of half-maximal effect; % of control where 0% means no effect; nearly all actives have a fitted effect of over 45% in size
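Luminescent cell viability in 1536-well qHTS format served as the measure of rescued growth in ts fusion-mutant S. cerevisiae cultured on non-fermentable YPEG for 48 hours at 37C.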
Active calls of the source: *; i = inactive; ? = inconclusive; / = not tested or not shown; [ ] = another dose, or the depositor's remark. Compounds with a hit are over-represented: about 1.3% of the library has one in this group of screens. Unless noted, calls come from the whole dose curve; as a rule, active = well fitted curve in the direction sought with a large enough effect; inconclusive = small, poorly fitted or top-dose-only effect, or another doubt; inactive = no such curve, though single readings can be large; an effect the other way counts as inactive or inconclusive.

SMILES | BRCA1 expr up | PTHR1 ag | IL-2 act | BCR signal inh | TCR act | Mito fusion act
CCn1c2ccccc2c2cc(NC(=O)CN(C)CC(=O)Nc3ccc(N4CCOCC4)cc3)ccc21 | -38% | -8% | 0 | -25% | 9% | -1%
CC(C)COc1ccc(C(=O)NCC2OCCc3ccccc32)cc1 (stereo not drawn) | / | i | / | / | / | /
O=C(Nc1ccc(F)c(Cl)c1)C1CC2CCC1C2 (stereo not drawn) | -5% | -22% | 1 | / | -7% | /
CCCCn1c(N)c(N(C)C(=O)c2ccc(Br)o2)c(=O)[nH]c1=O | -8% | -19% | 0 | -2% | 1% | -1%
COc1cc(/C=N/NC(=O)c2ccoc2C)cc(OC)c1OC | 37% | i | -1 | / | -26% | /
C=CCn1c(NC(=O)c2ccc(Br)o2)c(S(=O)(=O)c2ccccc2)c2nc3ccccc3nc21 | 0% | -43%[57.5 µM] | 2 | 12% | -6% | 11µM*
O=C(O)c1ccccc1C=NNc1ccc([N+](=O)[O-])cn1 | 1% | i | -1 | / | -4% | /
O=C(CSc1nnc(-c2ccc(F)cc2)o1)N1CCCCC1 | 8.9µM* | i | 0 | 1% | -3% | 5%
CNc1nc(N2CCCN(C)CC2)nc2cc(OC)c(OC)cc12 | -21% | / | / | / | / | /
Cn1c2cc(B(O)O)sc2c2cnn(Cc3c(F)cccc3F)c(=O)c21 | / | / | / | -2% | / | -3%
COc1ccc(NC(=O)c2ccc(Oc3ncccn3)cc2)cc1 | 8.9µM* | -1% | -1 | -5% | 8% | 1%
c1ccc(Nc2nc(-c3ccccc3)c(-c3ccccc3)s2)cc1 | -6% | / | / | / | / | /
COC(=O)Cc1c(OC)ccn(CCc2c[nH]c3ccccc23)c1=O | 2.2µM* | -11% | 3 | 1% | 0% | 3%
N#Cc1cc(Oc2cccc3cccnc23)c(-n2nnc3ccccc32)cc1C#N | -79% | -2%[57.5 µM] | -5 | 7.9µM* | 1% | -7%
CCN(CC)CC(=O)Nc1scc2c1c(=O)oc1ccccc12 | 11µM* | i | 1 | ? | 0% | 8%
O=C(Nc1ccccc1)N1CCOCC1 | 4% | -6% | -1 | -5% | / | -3%
Nc1nc(-c2cccc(Br)c2)cs1 | 11µM* | 5.6µM* | -1 | 12% | / | 14%
Fc1cccc(/C=N/Nc2ccccn2)c1 | 7.9µM* | -40% | -3 | ? | 4% | -10%
Nc1c(C(=O)Nc2ccccc2)nnn1-c1ccc2c(c1)OCCO2 | 68% | -28% | -1 | ? | -7% | -1%
CCOC(=O)c1sc(N/N=C/c2cccc(C)c2)nc1C | 2.8µM* | i | -3 | 0% | 4% | -5%
O=C(CNCc1ccccc1Cl)Nc1ccc2c(c1)OCCO2 | 10µM* | -72% | 0 | ? | 1% | -14%
COc1ccc2c(c1OC)C(=O)N(c1ccc(C)cc1)C2 | 19% | -23% | 1 | -13% | 6% | 4%
COc1ccc(OC(=O)c2c(C)nn(-c3ccccc3)c2C)cc1 | ? | -11% | 0 | ? | 4% | 8%
O=C(CSc1nc2c(c(=O)[nH]1)CCC2)Nc1cccc(F)c1 | -7% | i | 0 | -27% | -1% | -2%
Cc1cc(F)ccc1NC(=O)C1CCN(C(=O)c2cnn(-c3ccccc3)c2-n2cccc2)CC1 | -12% | i | / | / | / | /
SMILES | BRCA1 expr up | PTHR1 ag | IL-2 act | BCR signal inh | TCR act | Mito fusion act
COc1ccccc1Nc1nc2c(C)cccc2cc1C#N | -32% | -32% | 1 | 3% | -3% | -3%
Cc1ccc(OCC(=O)O/N=C(\N)c2ccccn2)cc1 | 6.3µM* | -17% | -4 | ? | -5% | -4%
COc1ccc(NC(=S)N2CCC(c3ccccc3)C2)cc1 (stereo not drawn) | 2.8µM* | -63% | 0 | -5% | 4% | -23%
CCOc1ccc(NC(=O)/C(C#N)=C/c2ccc(N3CCCC3)c(C)c2)cc1 | -4% | i | 270* | ? | 7%[46.1 µM] | 0%
COc1ccc(Cc2nnc(-c3ccccc3)o2)cc1 | 13µM* | i | 0 | ? | -1% | 27%
CCc1cccc(NC(=O)COC(=O)c2ccccc2OCc2ccccc2Br)c1 | 5% | / | / | / | / | /
COc1ccc(-c2nc3sc(CCNC(=O)c4cc(OC)c(OC)c(OC)c4)c(C)n3n2)cc1 | 7.9µM* | -53% | / | ? | / | /
c1ccc(OCc2nc(-c3cccs3)no2)cc1 | 11µM* | -3% | -2 | ? | / | 4%
COc1cc(C(=S)N2CCCC2)ccc1OCc1ccc(C)cc1 | 11µM* | -9% | 1 | ? | / | -5%
CC(C)CCSc1nc(N)c(C#N)cc1C#N | 22% | 201%[57.5 µM] | 2 | 4% | -7% | 11µM*
O=C(COc1ccccc1)NCC(=O)N/N=C/c1cc(Br)ccc1OCc1ccccc1 | -24% | 8% | -3 | 3% | 7%[46.1 µM] | 18µM*
COc1ccc(NC(=O)COc2ccccc2C(=O)Nc2ccccc2)cc1 | 4% | / | / | / | / | /
COc1ccc2c(c1)CC/C2=N\OC(=O)c1ccccc1C | 11µM* | -45% | 0 | ? | -8% | 5%[9.22 µM]
Cc1ccc(C2=NN(S(C)(=O)=O)C(c3ccc4c(c3)OCO4)C2)cc1 (stereo not drawn) | ? | -38% | 0 | ? | 3%[46.1 µM] | -1%
COc1ccc(CCn2c(=S)[nH]c(=O)c3cccnc32)cc1OC | 14% | / | / | / | / | /
CCOc1ccc(NC(=O)Cn2c(=O)c(CNc3ccc(CC)cc3)cc3cc4c(cc32)OCO4)cc1 | -7% | i | / | / | / | /
CC(C)OC(=O)c1cccc(NC(=O)c2ccccc2)c1 | 11µM* | -32% | -2 | ? | -3%[46.1 µM] | 18%
Cc1ccccc1-c1cnc(C(O)c2ccccc2)[nH]1 (stereo not drawn) | 4.5µM* | -8% | 2 | / | / | /
Cc1cc(/C=N/NC(=O)c2ccoc2C)cc(C)c1O | 7.9µM* | -28% | -4 | / | / | /
CC1(C(=O)Nc2ccc3c(c2)OCCO3)CN(S(C)(=O)=O)CC(=O)N1CCCN1CCOCC1 (stereo not drawn) | / | -9% | 0 | / | / | /
C=CCn1cccc(C(=O)Nc2ccc(C)c(C)c2)c1=O | 3.2µM* | -78% | 1 | 4% | 5% | 22%
O=C(Nc1ccc(Oc2cccnc2)cc1)c1ccccc1F | 4µM* | -30%[57.5 µM] | 0 | ? | 2% | -3%
CC(=O)/C(=N/Nc1ccccc1)Sc1nnc(C(O)c2ccccc2)n1-c1ccccc1 (stereo not drawn) | -5% | i | 2 | -1% | 2%[46.1 µM] | -3%
O=C(C[C@@H]1CC[C@H](NC(=O)c2ccc3c(c2)OCO3)[C@@H](CO)O1)NCc1ccc(F)cc1 | / | -3% | 1 | / | / | /
CC(=O)NCCC1CCCCN1C(=O)c1cc(COc2cc(C)ccc2C)on1 (stereo not drawn) | 7.1µM* | -14% | -2 | 0% | -2% | -3%

Source: PubChem BioAssay (National Center for Advancing Translational Sciences (NCATS))
